The whole screen tested about 48,000 compounds, of which about 13,000 (27%) showed an effect of 50% or more. The list shows a part of the results.

The assay deals with Wolbachia pipientis. Put plainly: Anti-Wolbachia Cell-Based Screen. It counts as functional. Further details: scale not given: in the data most compounds retested in dose-response had high values. To be noted: 5 µM.
In the case of `O=c1cc2c(nn1CN1CCN(c3cccc(Cl)c3)CC1)CCC2`, the “Percent Effect” value was -5.597%. With `Cc1ccc(-n2nnnc2SCN2CCCCC2=O)cc1C`, the “Percent Effect” value is reported as -13.91%. In the case of `CCCc1c(C(=O)N2CCN(Cc3ccccn3)CC2)cnn1C`, the “Percent Effect” value is given as 12.63%. Take `CO[C@@H]1CC[C@H]2[C@H]1OCCN2CCOCc1ccccc1.O=C(O)C(F)(F)F`: the “Percent Effect” value turned out to be 11.38%.

For `CCN1CCC(N2CCC(C(=O)N(C)C)CC2)CC1.O=C(O)C(F)(F)F.O=C(O)C(F)(F)F`, the “Percent Effect” value is recorded as 104.7%. Next, `Cc1ccccc1CNC(=O)CN1CCN(Cc2nccn2C)CC1`: 7.197%; `O=C([C@@H]1COC[C@H]2CN(C3CCCCC3)C[C@H]21)N1CCOCC1`: -4.013%. As for `O=C(NCCN1CCCCCC1=O)NCc1ccc(Cl)s1`, the “Percent Effect” value was -3.851%. With `CCS(=O)(=O)NC[C@]12COC[C@H]1CN(CCc1ccccc1)C2.O=C(O)C(F)(F)F`, the “Percent Effect” value is -14.92%.

As to `CC(=O)NCC(=O)N1CCCC1c1ccc(CN2CCOCC2)cn1` (stereo not drawn), the “Percent Effect” value is given as 87.68%. Next, `CCc1nccn1CC(=O)Nc1cccc(C(=O)N(C)C)c1`: 117.3%. Next, `CCC(=O)NCc1cc(Br)ccc1OC(F)F`: -1.176%; `COc1ccnc(CN2CCCC(CCc3ccccc3)C2)c1OC` (stereo not drawn): -14.6%.

As to `O=C(O)C(F)(F)F.O=C(O)C(F)(F)F.c1ccc(CN2CCC3(CC2)CN(c2ccccn2)CCO3)nc1`, the “Percent Effect” value was 2.249%. Turning to `N#CCc1ccc(OCC(=O)NS(=O)(=O)c2cccs2)cc1`, the “Percent Effect” value is on record as 5.016%.

With `CNC(=O)[C@@]12CCC3(CCN(C(=O)C(C)C)CC3)[C@@H]1CN(S(C)(=O)=O)C2`, the “Percent Effect” value came to 104.1%. With `COc1cc(C(C)=O)ccc1OCC(=O)c1cccn1C`, the “Percent Effect” value stood at 70.23%. Next, `Cc1ccnc(NC(=O)c2c(C)oc(C)c2C)c1`: 13.28%; `COCCN(C)C[C@H]1C[C@H](CO)CN(C(=O)c2ccn(C)c(=O)c2)C1`: 59.73%. Next, `COc1ccc(CNCCc2cccc(C(N)=O)c2)cc1O`: 8.083%; `Cn1cccc1C(=O)NCc1cnc2n1CCN(CC1CC1)C2.O=C(O)C(F)(F)F`: -11%; `COc1ccc(C(=O)N(Cc2cnn(C)c2)C(C)C)cc1Br`: 9.999%.

Consider `CS(=O)(=O)N1CCC2(CC1)CN(CCn1cccn1)C(=O)CO2`, for which the “Percent Effect” value came out at -11.65%. `Cc1cc2ccccc2n1CCC(=O)NCc1ncc[nH]1`: the “Percent Effect” value is recorded as -13.5%. For `Nc1cc2c(nn1)CCN(C(=O)Cc1ccc3c(c1)CCO3)C2`, the “Percent Effect” value came to 8.586%. In the case of `CCC(NC(=O)C1CCN(S(C)(=O)=O)CC1)c1ccc(OC)c(OC)c1` (stereo not drawn), the “Percent Effect” value worked out at -10.24%.

With `O=C(C1CCOCC1)N1CCC2(CCC(C(=O)N3CCCC3)O2)CC1` (stereo not drawn), the “Percent Effect” value was -2.84%.

As to `CCC[C@H]1CN(C(=O)c2cc(-c3cccs3)n(C)n2)C[C@@H]1N`, the “Percent Effect” value came to 106.1%. Turning to `CC(C)Nc1nc2c(c(NC3CC3)n1)CCN(Cc1nccn1C)CC2.O=C(O)C(F)(F)F`, the “Percent Effect” value is reported as 5.459%. Regarding `COCc1cn(C2CCN(C(=O)Cc3ccsc3)CC2)nn1`, the “Percent Effect” value is -0.9661%.

As for `CC(=O)N(Cc1ncc(C)o1)C1CCN(Cc2cccc(C#N)c2)C1` (stereo not drawn), the “Percent Effect” value was -1.585%.

Consider `CN(C)CCN1CCCC12CCCN(Cc1ccco1)C2.O=C(O)C(F)(F)F.O=C(O)C(F)(F)F.O=C(O)C(F)(F)F` (stereo not drawn), for which the “Percent Effect” value was -6.586%. Next, `CN(C)CCn1ccc2cc(NC(=O)NCc3ccon3)ccc21`: -4.037%. The figure for `O=C(c1ccc[nH]1)N1CCc2nnc(Cn3cccn3)n2CC1` is 121.3%; for `O=C(O)C(F)(F)F.O=C(c1ccno1)N1CCc2ncnc(-c3ccncc3)c2CC1` it is 111.4%; for `COc1ccc(Br)cc1CN(C)C(C)c1nc(C)no1` (stereo not drawn) it is 6.293%.

Turning to `CC(NC(=O)NCCCO)c1ccc(-c2ccncc2)cc1` (stereo not drawn), the “Percent Effect” value was 6.546%.

On to `CCS(=O)(=O)N1CCC2(CC1)COC(COc1cccnc1)C2.O=C(O)C(F)(F)F` (stereo not drawn), for which the “Percent Effect” value was 0.5823%. Next, `N#Cc1ccc(N2CCN(c3ccc4nncn4n3)CC2)nc1`: -1.975%; `CCCc1noc(CN2CCCC2c2c(C)nn(C)c2OC)n1` (stereo not drawn): -3.307%.

`CC(C)c1nc(CC(=O)N2CCCC(n3cncn3)C2)cs1` (stereo not drawn): the “Percent Effect” value is -6.104%. In the case of `COc1ccc(-c2n[nH]cc2CN2CCSCC2)c(OC)c1`, the “Percent Effect” value is on record as 5.008%. On to `COCC(=O)N[C@H](C)c1onc(-c2ccc(Cl)cc2)c1C(=O)O`, for which the “Percent Effect” value is on record as -3.63%.

As to `Cn1nc2c(cc1=O)CN(CCCOc1ccc(C#N)cc1)CC2`, the “Percent Effect” value is reported as -8.416%. Turning to `CN(C)c1ncc(-c2ccc(C(N)=O)cc2)c(C2CCNC2)n1.Cl` (stereo not drawn), the “Percent Effect” value was determined as 101.4%. The figure for `Cn1cc(C(=O)Nc2ccc(CC(=O)NC3CC3)cc2)nn1` is -0.7616%; for `CCCc1cncnc1N1CCC(NCc2cc3ccccc3[nH]2)CC1` it is -18.7%; for `CCOCCN1CCN(CCC(=O)N2CCCCC2)CC1C` (stereo not drawn) it is -8.269%. With `O=C(C1CCCO1)N1CCc2ncnc(NC3CCC3)c2CC1.O=C(O)C(F)(F)F` (stereo not drawn), the “Percent Effect” value is given as 103.9%. Next, `O=C(CCn1ccnc1)N1CC[C@@H](c2ccc3ccccc3c2)[C@H](O)C1`: 3.256%; `O=C(NCCCO)Nc1cccc(I)c1`: 5.16%; `Cc1cccc(C(=O)N2CC(C(=O)NCC3CC3)C3(CCOCC3)C2)n1.O=C(O)C(F)(F)F` (stereo not drawn): -7.832%. In the case of `CC1CCN(S(=O)(=O)N2Cc3ccccc3C[C@H]2C(N)=O)CC1`, the “Percent Effect” value came out at 91.1%. As to `Cc1nnsc1C(=O)N1CC[C@H](c2ccccc2)[C@@H]2[C@H]1CCCCN2C`, the “Percent Effect” value amounted to 109%. The figure for `CCOc1ccc(NC2CCN(CC(F)(F)F)C2=O)cc1C` (stereo not drawn) is -0.2214%.

As to `COc1cccc(OCc2nnc3n2N=C(C(C)(C)C)CS3)c1`, the “Percent Effect” value worked out at -3.476%.

Regarding `COCC(=O)N1C[C@H](N(C)Cc2cncnc2)[C@H]2OCCC[C@H]21`, the “Percent Effect” value is 102.5%. Next, `COc1ccc(NC(=O)C2CC(=O)N(C)C2)cn1` (stereo not drawn): 112.1%. The figure for `COc1cccc(CC(=O)N2CCCC(c3n[nH]c4nccnc34)C2)c1` (stereo not drawn) is 81.22%. Take `CC(C)CCC(=O)N1CC[C@@H]2[C@H](CC1)N(S(C)(=O)=O)CCS2(=O)=O`: the “Percent Effect” value was found to be 94.59%. Next, `CCN1CCN(S(=O)(=O)N2CCC(OC)CC2)[C@H]2CS(=O)(=O)C[C@H]21`: -12.77%. The figure for `COCC1CN(C(=O)c2ccco2)Cc2nccn2C1` (stereo not drawn) is 4.87%.

`C[C@@H]1CN(C2(C(=O)N3CCOCC3)Cc3ccccc3C2)C[C@H](C)O1`: the “Percent Effect” value is reported as -3.118%.

In the case of `CN(C)C(=O)c1ccc2c(c1)N(C)C(CC(=O)NCc1ncc[nH]1)CO2` (stereo not drawn), the “Percent Effect” value is -21.18%. `O=C(NCCc1nnc[nH]1)Nc1cccc(SC(F)F)c1`: the “Percent Effect” value is -17.31%. Next, `CC(=O)c1cnc(NCCN2CCCC(c3ccccc3)C2)nc1C` (stereo not drawn): 111.1%; `N#Cc1cccnc1OC1CCN(C(=O)c2cc(C3CC3)on2)CC1`: -1.829%.

For `N#Cc1cccc(N2CCC(CO)(CCOc3ccccc3)CC2)n1`, the “Percent Effect” value was -8.445%. The figure for `CSc1ccc(C(=O)N2CC(=O)N(Cc3cccs3)CC(O)C2)cc1` (stereo not drawn) is 110.9%. Regarding `N#Cc1cc2c(=O)n(CC(O)c3cccc(O)c3)ccc2[nH]c1=O` (stereo not drawn), the “Percent Effect” value is reported as -10.2%. The figure for `CCOC(=O)Cc1csc(NC(=O)c2ccc(=O)[nH]n2)n1` is 95.75%. Next, `CCCNC(=O)CCc1ccnc2ccccc12`: -4.736%. As for `CCOC(=O)c1sc2ccsc2c1CNC(=O)C(C)(C)C#N`, the “Percent Effect” value is 61.27%.

`c1ccc(-c2nc(CN3CCOC(Cn4cccn4)C3)no2)cc1` (stereo not drawn): the “Percent Effect” value came to -5.165%. In the case of `Cc1ccc(-c2cc(-c3nc(CN4CCN(C)CC4)no3)[nH]n2)s1`, the “Percent Effect” value was -11.14%. Next, `c1cc(CN2CCOC[C@H]2c2nc(-c3ccncc3)c[nH]2)ccn1`: -7.2%; `CO[C@@H]1CN(c2ccccc2)S(=O)(=O)[C@@]12CCN(C(C)=O)C2`: 94.97%. In the case of `Cc1ccn(-c2ccc(NCc3cccnc3N3CCCCC3)nn2)n1`, the “Percent Effect” value is -6.636%. Next, `COC1CCN(C(=O)CCc2c(C)nc3ccnn3c2C)CC1`: 2.453%. Regarding `Cc1cn[nH]c1C1CCCCN1C(=O)CCN1CCCCCC1` (stereo not drawn), the “Percent Effect” value is on record as -3.23%. As to `O=C(CC1CCCC1)N1CCCC1c1ccc(CN2CCOCC2)cn1` (stereo not drawn), the “Percent Effect” value was found to be 123.2%.

Take `CCN(C1CCN(c2cccc(F)c2C(C)=O)CC1)S(C)(=O)=O`: the “Percent Effect” value is on record as -1.557%. Next, `CC(C)N1CCC(CC(=O)NC(C(=O)O)c2cccc(F)c2)CC1` (stereo not drawn): -7.789%; `Cc1cc2n(n1)CC(CNCCc1cnn(C)c1)CN2` (stereo not drawn): -15.02%. Next, `O=C(NC1CC(=O)N(C2Cc3ccccc3C2)C1)c1cnccn1` (stereo not drawn): -14.57%. Consider `CC(=O)N1CCCC2(CCN(C(=O)c3nn(C)c4ccccc34)CC2)C1`, for which the “Percent Effect” value is reported as -40.55%.

For the compound `CC(C)NC(=O)COc1nc(C(C)(C)C)no1`, the “Percent Effect” value was -1.58%. Regarding `CCOc1ncccc1NC(=O)NC1CCCN(S(C)(=O)=O)C1` (stereo not drawn), the “Percent Effect” value is 87.05%. The figure for `CC(C)c1cc2c(O)nc(CSCC(=O)NCc3ccncc3)nc2s1` is 17.11%; for `CC(C)(C)C(N)c1nc(-c2nnc[nH]2)no1` (stereo not drawn) it is -10.11%. Consider `CCN(CC)c1ccc(C(=O)N(C)Cc2c(C)noc2C)cn1`, for which the “Percent Effect” value is recorded as 3.136%. As to `CCOCC(=O)N1C[C@H]2CN(CC3CC3)C(=O)[C@H]2C1`, the “Percent Effect” value is reported as -26.93%.

In the case of `COCC1CN(C(=O)Cc2ccccn2)Cc2ncnn2C1.O=C(O)C(F)(F)F` (stereo not drawn), the “Percent Effect” value was -1.318%. The figure for `CCCS(=O)(=O)NC(=O)c1ccc(CC)o1` is -1.389%. For `CC(=O)N1CCCN(Cc2ccon2)c2ccccc21`, the “Percent Effect” value is 1.908%. Next, `Cc1cc(C)n(CCN2CCN(C(=O)c3ccc(Br)o3)CC2)n1`: 17.42%; `OC1(CNCCc2nc3c(s2)CCCC3)CCNC1` (stereo not drawn): 87.02%; `CC1c2ncc(Cn3cncn3)n2CCN1C(=O)c1ccccn1` (stereo not drawn): 114.5%. The figure for `CCn1ncnc1C1CC(=O)NCc2nc3ccccn3c21` (stereo not drawn) is -4.231%. Take `CCNC(=O)NC(=O)CNC(C)(CC)c1nccs1` (stereo not drawn): the “Percent Effect” value is given as 7.409%.

Consider `CN1CCN(C(=O)C2CCCc3[nH]ncc32)CC1` (stereo not drawn), for which the “Percent Effect” value came out at -8.316%. With `N#Cc1cccc(C(=O)N2CC(c3nc(-c4cccnc4)no3)C2)c1`, the “Percent Effect” value was 18.62%. As to `O=C(C1CCOCC1)N1C[C@H]2CC[C@@H]1CN(C1Cc3ccccc3C1)C2`, the “Percent Effect” value was 13.64%.

As to `CC(C)Oc1ncccc1CNC(=O)NC1CCOc2ccccc21` (stereo not drawn), the “Percent Effect” value is recorded as 99.58%.

For the compound `CC(C)CN1C(=O)C2(CCN(Cc3cccs3)C2)c2ccccc21.O=C(O)C(F)(F)F` (stereo not drawn), the “Percent Effect” value was determined as 129.4%.

On to `N#Cc1cccc(CN2CCn3cc(CNC(=O)C4CCC4)nc3C2)c1`, for which the “Percent Effect” value is -7.661%. The figure for `O=C(CC1CCCO1)NCCCC(=O)Nc1ccc(Cl)cc1` (stereo not drawn) is 117.3%. `CNC(=O)N1CCC2(CC1)CC[C@@]1(C(=O)NC)CN(S(C)(=O)=O)C[C@@H]21`: the “Percent Effect” value is reported as 99.51%.

Values taken from ChEMBL document CHEMBL3988442, “University of Dundee, Small-Polar-MMV Screening Library” (2021).
